High-throughput results deposited in PubChem by National Center for Advancing Translational Sciences (NCATS).
Only some compounds are listed: those with a hit (about 0.93% of all), similar ones and a draw of the others.
TRHR ag: TRH receptor (human) agonism | AID 493084 | activation, % at 2 µM | P34981 | TRHR cells, calcium flux fluo-8, FDSS agonist mode | actives 0.18% (n = 360,000); in the data active = activation above about 30%; also: 0% is about no effect
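Steps: seed TRHR cells overnight; add fluo-8 no-wash Ca dye, RT 30 min–1.5 h; record 10 s baseline; pin-transfer compounds; monitor fluorescence 1 cycle/s for the agonist window. Calcium increases flag candidate agonists.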
TRHR PAM: TRH receptor (human) allosteric enhancement. TRHR cells, fluo-8 calcium fluorescence, EC20 TRH enhancement. P34981. enhancement, % at 2 µM. AID 493056. actives 0.66% (n = 360,000); in the data active = enhancement above about 30%; also: 0% is about no effect
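TRHR-expressing cells loaded with fluo-8 calcium dye were read kinetically (ex 480/em 530) during compound addition, then stimulated with an EC20 of TRH (10 nM final). Enhancement of the Gq-mediated intracellular calcium response was scored.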
PTHR1 agonist: activates the human parathyroid hormone receptor PTHR1. Potency, µM (top dose mostly 115 µM), for the others: at the top dose activation, usual class: activators. HEK293 GP2 PTHR1 cells, GloSensor cAMP luminescence, 1 h. AID 743266. Q03431. actives 0.075% (n = 410,000); also: potency is read from the fitted curve at half-maximal effect; nearly all actives have a fitted effect of over 55% in size
Target sequence (Q03431 whole entry, looked up): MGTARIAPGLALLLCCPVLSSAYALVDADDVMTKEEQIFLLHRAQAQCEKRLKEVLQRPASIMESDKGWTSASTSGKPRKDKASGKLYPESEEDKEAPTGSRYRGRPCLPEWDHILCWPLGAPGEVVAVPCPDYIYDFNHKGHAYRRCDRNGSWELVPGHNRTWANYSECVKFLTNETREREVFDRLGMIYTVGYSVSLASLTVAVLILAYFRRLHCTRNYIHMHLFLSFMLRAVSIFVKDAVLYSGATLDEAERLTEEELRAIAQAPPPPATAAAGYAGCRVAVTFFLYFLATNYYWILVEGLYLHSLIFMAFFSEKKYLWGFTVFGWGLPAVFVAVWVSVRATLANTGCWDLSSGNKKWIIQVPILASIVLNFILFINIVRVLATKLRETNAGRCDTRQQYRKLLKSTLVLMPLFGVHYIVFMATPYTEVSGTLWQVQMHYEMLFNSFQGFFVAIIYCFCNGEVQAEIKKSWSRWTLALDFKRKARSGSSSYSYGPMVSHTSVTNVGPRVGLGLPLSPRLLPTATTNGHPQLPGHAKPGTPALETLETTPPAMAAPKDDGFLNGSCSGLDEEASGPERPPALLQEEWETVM
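HEK-293-derived GP2 cells expressing PTHR1 and a GloSensor cAMP reporter, 3,000/well, plated overnight, given luciferin plus IBMX (each 0.5 mM as added) for 1 h at 37 °C, then compound for 1 h at 37 °C. Luminescence was read after 15 min at room temperature.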
TRPML1 blocker: inhibitors of human TRPML1 channel. actives 0.02% (n = 390,000). activity change, negative = inhibition, % (test concentration not listed). AID 624415. TRPML1-inducible cells, Ca2+ dye fluorescence, FDSS; active compounds read low; inhibition of EC80 agonist-evoked calcium signal. Q9GZU1; in the data active = activity change below about -50%; inconclusive = between about -30% and that limit;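 also: stimulus is agonist 54-4 at its EC80 concentration; % is scaled to controls: 0 for no effect and ±100 for the full control effect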
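Calcium fluorescence in TRPML1-DL cells induced overnight with Tet: a 110 s read after compound pin addition, then a 110 s antagonist read after challenge with 54-4 at 4 uM final (EC80).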
GLP1R cytotox: cytotoxicity counter-screen for GLP-1 receptor inverse agonists | HEK293 cAMP-luciferase reporter cells, luminescence, 24 h | Potency, µM (highest dose often 38.3 µM), for the others: at the top dose activity change, negative = inhibition, actives largely listed as inhibitors | actives 0.13% (n = 410,000) | AID 624418;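 also: loss of luciferase light is scored as toxicity; potency is read from the fitted curve at half-maximal effect; % is scaled to controls: 0 for no effect and ±100 for the full control effect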
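Seeding density was 200 cells/uL; after overnight-length (12 h) culture, 23 nL compounds went on for 24 h at 37 °C. Readout used a luciferase detection reagent, luminescence taken after 12 min at room temperature.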
TRPML1 ag: agonists of human TRPML1 channel. TRPML1-expressing cells, Ca2+ dye fluorescence, FDSS. Q9GZU1. actives 0.12% (n = 410,000). activation, % (test concentration not listed); in the data active = activation above about 50%; inconclusive = mostly about 30% to 49%; also: 0% is about no effect
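Tet-induced TRPML1-DL cells, 1,500 per well, cultured overnight, were loaded with a no-wash Ca2+ dye for 45–90 min. Calcium fluorescence was recorded on the FDSS for 110 s after compound addition, before the EC80 agonist (4 uM 54-4) was added.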
The depositor's hits bear a star; i = inactive; ? = inconclusive; . = not tested or not shown; [ ] = dose if it differs, or a comment. Unless noted, calls follow the shape of the dose curve; as a rule, active = well fitted curve in the direction sought with a large enough effect; inconclusive = small, poorly fitted or top-dose-only effect, or another doubt; inactive = no such curve, though single readings can be large; an effect the other way counts as inactive or inconclusive.

SMILES	TRHR ag	TRHR PAM	PTHR1 agonist	TRPML1 blocker	GLP1R cytotox	TRPML1 ag
CC(C)CN(C(=O)c1cccc([N+](=O)[O-])c1)c1c(N)n(CC(C)C)c(=O)[nH]c1=O	-2.0	32.8*	i	-1.6	5.9%	-0.3
COc1ccc2cc(-c3[nH]ncc3CN3CCCN(c4ccccc4)CC3)ccc2c1	0.2	30.6*	-38.6%	11.4	?	1.9
COc1ccc(-c2cc3ccc(O)cc3oc2=O)cc1OC	-0.9	31.5*	-9.4%	-2.4	i	7.1
Cc1cc(C)n(-c2ccc(NC(=O)C3CCCCN3C(=O)c3ccoc3)cc2)n1 (centres undefined)	0.0	2.3	-24.1%	-13.9	-3.0%	-0.2
CCc1ccc(N(CC(=O)NC2CCCC2)C(=O)CCC(=O)Nc2ccccn2)cc1	0.6	31.4*	i	-15.0	0.0%	0.2
CN(C)c1ccc(/C=C/c2cc[n+]([O-])cc2)cc1	60.6*	2.1	.	.	.	.
COc1ccccc1NC(=O)C1CCCN(c2ncnc3c2nc2n3CCCCC2)C1 (centres undefined)	-1.1	0.7	-95.8%	-11.4	0.5%	1.2
Cc1cc2c(s1)c1cnn(Cc3cc(F)c(F)c(F)c3)c(=O)c1n2C	-0.1	0.8	.	.	.	.
O=C1CCC[C@@H]2CC(N(Cc3cc4ccccc4s3)c3ccccc3)C[C@@H]3CCN1[C@H]23 (some centres undefined)	.	.	.	.	.	-0.4
CCN(CC)c1nc(C=Cc2ccc(N(C)C)cc2)c2nccnc2n1	.	.	-16.6%	-2.8	-11.4%	63.6*
Cc1cccc(C2NC(=O)c3c(sc4c3CCN(C)C4)N2)c1O (centres undefined)	-0.8	47.3*	-47.3%	2.0	38.5%	2.5
Cc1cc2c(s1)c1cnn(Cc3ccc(Br)cc3)c(=O)c1n2C	-2.3	-1.4	.	.	.	.
Cc1ccc(-n2c(-c3ccccc3)n[nH]c2=S)c(C)c1	-1.1	0.5	12.8%	-16.4	10µM*	0.7
O=C(COc1cc2oc(=O)c3c(c2cc1Cl)CCC3)NCc1ccncc1	-0.2	35.7*	-8.4%	2.1	0.0%	-0.1
COCCCNc1ccnc2c(Cl)cccc12	0.6	36.8*	i	-8.7	-12.9%	-0.6
Cc1ccc2nc(N(CCCN(C)C)C(=O)c3ccc4c(c3)CCCC4)sc2c1	0.2	-1.5	i	2.5	?	-0.1
NCCCN(Cc1ccc(Cl)cc1)c1ccc(Br)cn1	.	.	.	.	.	0.3
Cc1ccccc1C1CC(c2ccc(Br)cc2)Nc2nc(N)nn21 (centres undefined)	1.0	40.2*	i	-3.9	0.1%	4.3
O=C(Cn1c(SCc2ccccc2F)nc2cccnc21)Nc1ccc(F)c(Cl)c1	0.7	36.0*	-40.8%	7.9	-14.2%	-0.2
COc1ccc(C2C(O)C(c3c[nH]c4ccccc34)=NN2C(=O)CCl)cc1 (centres undefined)	-0.9	18.3	-27.3%	12.6	11.2µM*	1.1
O=S(=O)(Nc1ccccc1N1CCCCC1)c1ccc(Cl)s1	0.5	-6.8	-2.5%[57.5 µM]	-24.1	-0.4%	97.2*
O=C(Cc1ccc(F)cc1)NO	.	.	.	.	.	-0.5
COc1ccc(-c2oc3ccccc3c2C#CC(C)(C)O)cc1	-0.3	31.0*	i	20.2	5.7%	0.6
C/C(=N\NC(=O)c1nnn(-c2nonc2N)c1-c1ccc2c(c1)OCO2)c1cccs1	13.2	30.6*	i	3.6	2.2%	2.5
COc1ccccc1-c1ccc(/C=C2/C=C(C)OC2=O)o1	5.1	5.5	-32.9%	18.9	-4.2%	2.0
